Results on 26 compounds are retold here after PubChem BioAssay.

Structures are written as SMILES. Values joined by “and” are separate entries in the source; they are usually repeats but may differ in a detail not shown here. Identical values can stand only once. Active and inactive are the calls of the source.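 Rule for the calls, unless noted: active = compounds whose cell count with miR-34 switched on is under 0.7 times the count with it off; inactive = the rest.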

The nature of experiment [1]: viability loss with induced miR-34 in A549 – imaging, A549 dox-inducible miR-34, nuclei and caspase counts, primary screen (AID 1347080). Note: test concentration not given here. The note with it: A549 miR-34 inducible, Hoechst nuclei count, 48 h.
Experiment [2] in a line: galactose survival enhancers in mitochondrial complex I cybrids – cell-based, galactose medium, ATP luminescence, primary screen (AID 1645843;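 active = z-score of at least 1.8 in each of two replicates, scored against plate mean and spread of sample wells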;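 note: positive z means more ATP and so rescue of galactose-driven cybrid death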). Conditions: complex I mutant cybrid cells, 72 h, stronger effect = higher value.
The mark [3] stands for this setting: stronger effect = lower value, cell number ratio, induced over uninduced.
Setting [4] is: measured here: relative caspase fold change +Dox/-Dox.
The mark [5] stands for this setting: measured here: total cells with miR-34 induction, stronger effect = lower value.
[6] abbreviates: measured here: total cells without miR-34 induction.

As for `CCCCC(=O)N(Cc1ccc(-c2ccccc2-c2nn[nH]n2)cc1)C(C(=O)O)C(C)C` (stereo not given), the fold change in experiment [1] (setting [3]) was 0.925 (inactive); in experiment [1] (setting [4]) it was 1.23. Besides, the figures for the cell count in experiment [1] (setting [5]) and in experiment [1] (setting [6]) were 9560 and 10300, respectively. The z-score in experiment [2] was 1.69 (inactive).

As to `CC1CC2C3CCC4=CC(=O)C=C[C@]4(C)[C@@]3(F)C(O)C[C@]2(C)C1C(=O)CO` (stereo not given in full), the fold change is 0.805 (inactive) in experiment [1] (setting [3]) and 1.08 in experiment [1] (setting [4]). The cell count was found to be 6880 in experiment [1] (setting [5]) and 8550 in experiment [1] (setting [6]). Moreover, the z-score in experiment [2] was 1.76 (inactive).

On to `CC(CCC(=O)O)C1CCC2C3C(=O)CC4CC(=O)CC[C@]4(C)C3CC(=O)[C@]12C` (stereo not given in full), for which the fold change is 0.951 (inactive) in experiment [1] (setting [3]) and 0.625 in experiment [1] (setting [4]). The cell count stood at 9350 in experiment [1] (setting [5]) and 9830 in experiment [1] (setting [6]). For the same compound, the z-score in experiment [2] was 0.29 (inactive).

Take `COC1OC2O[C@@]3(C)CCC4C(C)CCC(C1C)[C@@]24OO3` (stereo not given in full): the figures for the fold change in experiment [1] (setting [3]) and in experiment [1] (setting [4]) were 0.961 (inactive) and 0.771, respectively. For the same compound, the cell count in experiment [1] (setting [5]) amounted to 9270; in experiment [1] (setting [6]), 9650. Moreover, in experiment [2], the z-score was -0.035 (inactive).

On to `C=CCc1ccccc1OCC(O)CN[C@]1(C)CCC[C@H](C(C)(C)NC(=O)CBr)C1` (stereo not given in full), for which the results for the fold change in experiment [1] (setting [3]) and in experiment [1] (setting [4]) were 0.814 (inactive) and 1.93, respectively. Also, the figures for the cell count in experiment [1] (setting [5]) and in experiment [1] (setting [6]) were 70 and 86, respectively. Moreover, the z-score in experiment [2] was -1.52 (inactive).

As for `OCC1OC(n2cnc3c(NC4CCCC4)nc(Cl)nc32)C(O)C1O` (stereo not given), the fold change was 0.88 (inactive) in experiment [1] (setting [3]) and 1.42 in experiment [1] (setting [4]). In addition, the cell count in experiment [1] (setting [5]) amounted to 9520; in experiment [1] (setting [6]), 10800. In addition, in experiment [2], the z-score is 1.5 (inactive).

As for `O=C(OC1C(Oc2ccccc2COC(=O)C2(O)C=CCCC2=O)OC(CO)C(O)C1O)c1ccccc1` (stereo not given), the fold change was 0.897 (inactive) in experiment [1] (setting [3]) and 1.99 in experiment [1] (setting [4]). Also, the cell count in experiment [1] (setting [5]) turned out to be 1640; in experiment [1] (setting [6]), 1830. The z-score in experiment [2] is -1.2 (inactive).

On to `C=C1C(=CC=C2CCC[C@@]3(C)C2CCC3C(C)CCCC(C)(C)O)CC(O)CC1O` (stereo not given in full), for which the results for the fold change in experiment [1] (setting [3]) and in experiment [1] (setting [4]) were 0.912 (inactive) and 1.66, respectively. Besides, the cell count was found to be 9420 in experiment [1] (setting [5]) and 10300 in experiment [1] (setting [6]). Also, the z-score in experiment [2] was -1.52 (inactive).

Take `CC1CC2C3CC(F)C4=CC(=O)C(Cl)=C[C@]4(C)[C@@]3(F)C(O)C[C@]2(C)[C@@]1(O)C(=O)CO` (stereo not given in full): the fold change in experiment [1] (setting [3]) was 0.952 (inactive); in experiment [1] (setting [4]), 1.63. For the same compound, the cell count came to 6600 in experiment [1] (setting [5]) and 6930 in experiment [1] (setting [6]). Also, the z-score in experiment [2] was 0.895 (inactive).

For `CCC1=CC2CN(C1)Cc1c([nH]c3ccccc13)[C@@](C(=O)OC)(c1cc3c(cc1OC)N(C)C1[C@@](O)(C(=O)OC)C(OC(C)=O)[C@]4(CC)C=CCN5CC[C@]31C54)C2` (stereo not given in full), the fold change in experiment [1] (setting [3]) was 1.19 (inactive); in experiment [1] (setting [4]), 1.47. Besides, the cell count amounted to 1620 in experiment [1] (setting [5]) and 1360 in experiment [1] (setting [6]). Further, in experiment [2], the z-score was -1.06 (inactive).

With `C[C@]12C=CC(=O)C=C1CCC1C2C(O)C[C@@]2(C)C1CC[C@]2(O)C(=O)COC(=O)CCC(=O)O` (stereo not given in full), the fold change in experiment [1] (setting [3]) is 0.962 (inactive); in experiment [1] (setting [4]), 2.02. Moreover, the cell count in experiment [1] (setting [5]) was determined as 7550; in experiment [1] (setting [6]) it was 7850. For the same compound, the z-score in experiment [2] is 1.77 (inactive).

Consider `CC1CCC2C(C)C(OC(=O)CCC(=O)O)OC3O[C@@]4(C)CCC1[C@]32OO4` (stereo not given in full), for which the fold change was 0.992 (inactive) in experiment [1] (setting [3]) and 1.91 in experiment [1] (setting [4]). The values for the cell count in experiment [1] (setting [5]) and in experiment [1] (setting [6]) were 6760 and 6810, respectively. Also, the z-score in experiment [2] was -1.79 (inactive).

As to `CCC(=O)O[C@]1(C(=O)SCF)C(C)CC2C3CC(F)C4=CC(=O)C=C[C@]4(C)[C@@]3(F)C(O)C[C@@]21C` (stereo not given in full), the figures for the fold change in experiment [1] (setting [3]) and in experiment [1] (setting [4]) were 0.897 (inactive) and 1.65, respectively. For the same compound, the cell count in experiment [1] (setting [5]) turned out to be 6980; in experiment [1] (setting [6]), 7780. Also, the z-score in experiment [2] was 1.79 (inactive).

On to `O=C1NC(C(=O)O)CS1` (stereo not given), for which the results for the fold change in experiment [1] (setting [3]) and in experiment [1] (setting [4]) were 0.93 (inactive) and 1.73, respectively. Besides, the cell count was 9590 in experiment [1] (setting [5]) and 10300 in experiment [1] (setting [6]). The z-score in experiment [2] is 1.05 (inactive).

Consider `CC(C)OC(=O)CCCC=CCC1C(O)CC(O)C1CCC(O)CCc1ccccc1` (stereo not given), for which the figures for the fold change in experiment [1] (setting [3]) and in experiment [1] (setting [4]) were 1 (inactive) and 2.41, respectively. In addition, the cell count in experiment [1] (setting [5]) and in experiment [1] (setting [6]) was 9620 each time. Also, in experiment [2], the z-score is -1.17 (inactive).

Regarding `CC(=O)C1CCC2C3CCC4=CC(=O)CC[C@]4(C)C3CC[C@]12C` (stereo not given in full), the figures for the fold change in experiment [1] (setting [3]) and in experiment [1] (setting [4]) were 0.861 (inactive) and 1.42, respectively. Further, the cell count in experiment [1] (setting [5]) came out at 7200; in experiment [1] (setting [6]), 8360. For the same compound, the z-score in experiment [2] is -0.365 (inactive).

In the case of `Cc1ccsc1C(=CCCN1CCCC(C(=O)O)C1)c1sccc1C` (stereo not given), the fold change in experiment [1] (setting [3]) is 0.928 (inactive); in experiment [1] (setting [4]), 1.05. Moreover, the results for the cell count in experiment [1] (setting [5]) and in experiment [1] (setting [6]) were 8550 and 9210, respectively. In addition, the z-score in experiment [2] is 1.02 (inactive).

Take `CC#C[C@]1(O)CCC2C3CCC4=CC(=O)CCC4=C3C(c3ccc(N(C)C)cc3)C[C@@]21C` (stereo not given in full): the fold change in experiment [1] (setting [3]) is 0.84 (inactive); in experiment [1] (setting [4]), 0.861. The cell count is 5600 in experiment [1] (setting [5]) and 6670 in experiment [1] (setting [6]). In addition, the z-score in experiment [2] was -0.035 (inactive).

With `CCN1CCCC1CNC(=O)c1c(O)c(Cl)cc(Cl)c1OC` (stereo not given), the figures for the fold change in experiment [1] (setting [3]) and in experiment [1] (setting [4]) were 1.02 (inactive) and 1.39, respectively. Moreover, the cell count was determined as 9680 in experiment [1] (setting [5]) and 9480 in experiment [1] (setting [6]). Moreover, the z-score in experiment [2] was 0.65 (inactive).

Regarding `O=C(OC1CC2CC3CC(C1)N2CC3=O)c1c[nH]c2ccccc12` (stereo not given), the fold change in experiment [1] (setting [3]) is 0.871 (inactive); in experiment [1] (setting [4]), 2.24. Moreover, the cell count in experiment [1] (setting [5]) amounted to 8970; in experiment [1] (setting [6]), 10300. In addition, the z-score in experiment [2] is 0.88 (inactive).

In the case of `NC(C(=O)NC1C(=O)N2C(C(=O)O)=C(Cl)CSC12)c1ccccc1` (stereo not given), the fold change is 1.39 (inactive) in experiment [1] (setting [3]) and 0.686 in experiment [1] (setting [4]). In addition, the cell count was determined as 9470 in experiment [1] (setting [5]) and 6800 in experiment [1] (setting [6]). The z-score in experiment [2] is 0.295 (inactive).

With `C#C[C@]1(O)CCC2C3C(C)CC4=C(CCC(=O)C4)C3CC[C@@]21C` (stereo not given in full), the fold change is 0.909 (inactive) in experiment [1] (setting [3]) and 1.5 in experiment [1] (setting [4]). The cell count in experiment [1] (setting [5]) amounted to 8730; in experiment [1] (setting [6]), 9600. Moreover, the z-score in experiment [2] is -0.655 (inactive).

Regarding `C[C@]12CC(O)C3C(CCC4=CC(=O)CC[C@@]43C)C1CCC2C(=O)CO` (stereo not given in full), the fold change in experiment [1] (setting [3]) was 0.859 (inactive); in experiment [1] (setting [4]), 2.3. Moreover, the cell count in experiment [1] (setting [5]) was found to be 7080; in experiment [1] (setting [6]), 8240. Moreover, the z-score in experiment [2] was 0.21 (inactive).

For `C=C1C(=CC=C2CCC[C@@]3(C)C2CCC3C(C)C=CC(O)C2CC2)CC(O)CC1O` (stereo not given in full), the fold change in experiment [1] (setting [3]) was 1.02 (inactive); in experiment [1] (setting [4]) it was 1.9. Also, the cell count was determined as 9990 in experiment [1] (setting [5]) and 9800 in experiment [1] (setting [6]). Moreover, the z-score in experiment [2] is -1.44 (inactive).

Turning to `CC=C1C2C=C(C)C[C@]1(N)c1ccc(=O)[nH]c1C2`, the fold change is 0.883 (inactive) in experiment [1] (setting [3]) and 1.22 in experiment [1] (setting [4]). The values for the cell count in experiment [1] (setting [5]) and in experiment [1] (setting [6]) were 10100 and 11400, respectively. In experiment [2], the z-score is 0.9 (inactive).

Regarding `COc1cccc2c1C(=O)c1c(O)c3c(c(O)c1C2=O)C[C@@](O)(C(=O)CO)CC3OC1CC(N)C(O)C(C)O1` (stereo not given in full), the fold change in experiment [1] (setting [3]) is 0.969 (inactive) and 1 (inactive); in experiment [1] (setting [4]), 0.932 and 0.974. Moreover, the cell count in experiment [1] (setting [5]) is 1960 and 2320; in experiment [1] (setting [6]), 2030 and 2320. Further, the z-score in experiment [2] is -1.87 (inactive) and -1.86 (inactive).
